From ChEMBL document CHEMBL4513216, “Probing the Open Global Health Chemical Diversity Library for Multistage-Active Starting Points for Next-Generation Antimalarials” (ACS Infect Dis, 2020)
Out of some 69,000 compounds screened, about 8,600 (12%) showed an effect of 50% or more. The sample as a whole holds a higher share of strong results than the screen did.

System: Plasmodium berghei
Assay: Screen against P. berghei liver stage (PbLuc), transformed with Luciferase, at 10uM
Format: functional, HepG2
Conditions: tested at 10 uM

| SMILES | INHIBITION [%] |
| --- | --- |
| CC(=O)N1CCC(NCc2cccnc2N(C)Cc2ccccc2)CC1 | 6.31 |
| O=C(NC1CCCCC1)N1CCCC1c1nnc2n1CCNC2 (centres undefined) | 32.5 |
| c1cncc(COCc2n[nH]c3c2CN(Cc2ccco2)C3)c1 | 61.9 |
| CC(NCCN1CCC(N(C)C)CC1)c1ccc(Cl)s1 (centres undefined) | 27.7 |
| NC(=O)C1CCN(C(=O)NCc2cccnc2OC2CCCC2)C1 (centres undefined) | 11.2 |
| Cc1cc(N2CCCC(c3[nH]ncc3Cc3ccccc3)C2)nc(N)n1 (centres undefined) | 86.8 |
| Cn1ccnc1NC[C@@H]1CCC[C@@H]2CN(CC3CC3)C[C@@H]21 | 76.3 |
| O=C(c1c[nH]c(=O)[nH]c1=O)N1CCCC(c2cnccn2)C1 (centres undefined) | 53 |
| Cn1cccc1C(=O)N1CCCCC1c1ccn2ccnc2n1 (centres undefined) | -11.7 |
| Cc1ccc(C2CCCN(C(=O)c3cnn(C)c3)C2)nc1 (centres undefined) | 3.91 |
| CCSc1ccc(C(C)NC(=O)CCS(C)(=O)=O)cc1 (centres undefined) | 2.91 |
| CC(C)Oc1ncccc1CNC(=O)N1CCC1c1ccccc1 (centres undefined) | 52 |
| COc1ccccc1N1CCN(C(=O)COc2c(C)occc2=O)CC1 | 1.04 |
| CN(C)Cc1cnc2n1CCN(C(=O)Cc1ccc(F)cc1)CC2 | 52.6 |
| COc1ccc2c(c1)C1(CCNCC1)CC2NC1CC1 (centres undefined) | 94.6 |
| CN(C)c1ccc(NC(=O)NCc2ccc(Cl)s2)cn1 | -21 |
| Cc1ccc(OCCC(=O)NC2CCc3nc(C)cn3C2)cc1 (centres undefined) | 5.53 |
| CC(C)CN(Cc1nc2c(cnn2C)c(=O)[nH]1)CC(C)C | -33.55 |
| CC(=O)c1cn(CC(=O)N[C@H](C(=O)O)C(C)C)c2ccccc12 | 35.1 |
| CC(c1ccc(S(N)(=O)=O)cc1)N(C)C(=O)c1ccccc1I (centres undefined) | -43.5 |
| CCCC(C#N)NC(=O)c1sccc1CC (centres undefined) | 46.6 |
| CC(C)c1cc(C(=O)NCCc2nc3c(s2)CCC3)n(C)n1 | 89.6 |

| SMILES | INHIBITION [%] |
| --- | --- |
| COc1coc(CN2CCCC(CCc3ccccc3C)C2)cc1=O (centres undefined) | 46.4 |
| CCOCCCNC(=O)C1(C)CCC(=O)N1c1ccccc1F (centres undefined) | 37.4 |
| COCc1nc(C(=O)NS(=O)(=O)c2ccc(C)c(C)c2)cs1 | -1.7 |
| Cc1cnn(CCNc2cnc3ccccc3n2)c1 | -68.3 |
| COCC1CN(C(=O)COc2ccccc2)Cc2ncn(C)c21 (centres undefined) | 51.2 |
| Cn1ccnc1C(=O)N1CCC2(CCN2Cc2ccc(F)cc2)C1 (centres undefined) | 25.8 |
| CC(=O)c1c(C)nn(CC(=O)N2Cc3cnc(CC(C)C)nc3C2)c1C | 27.9 |
| COCCNc1ccccc1CNC(=O)C1CCCOC1 (centres undefined) | 35.1 |
| Cc1nc2ccccc2nc1CN1CCn2nc(CCC(=O)O)cc2C1 | 36 |
| CCC1CN(CC(=O)NC(C)C)CCO1 (centres undefined) | -8.22 |
| Cc1noc([C@@H]2C[C@H]3CN(C(=O)C4CCN(C)CC4)C[C@H]3O2)n1 | 28.7 |
| CC(=O)N(Cc1ncc(C)o1)C1CCN(Cc2nnc(C3CC3)o2)C1 (centres undefined) | 34.9 |
| CCCNS(=O)(=O)c1cc2c3c(c1)c(C)cc(=O)n3CCC2 | 22.85 |
| O=C(O)[C@H]1C[C@@H](C(=O)NCc2ccncc2)CN(Cc2ccccc2)C1 | 17.2 |
| CCOc1ccc(OCc2nc3c(c(=O)[nH]2)CCNC3)cc1 | 26.7 |
| CCc1cc(CNC(=O)Nc2cc(F)ccc2N2CCCCC2)on1 | 26.6 |
| COCc1ncn2c1CN(C(=O)Nc1ccccc1)CC2 | -22.1 |
| CC(=O)N1CCC(c2nn(C)c3nccnc23)C1 (centres undefined) | -2.11 |
| CC(C)C(=O)N1Cc2ccccc2CC2(CCCN2C)C1 (centres undefined) | 37.5 |
| O=C(NCCc1nncn1C1CC1)c1cc2ccccn2c1 | -22.3 |
| CS(=O)(=O)NC[C@@H]1OC[C@H]2CN(Cc3ccsc3)CC[C@H]21 | -4.32 |
| CCn1ccc(NC(=O)CN2C(=O)C(C)(C)c3ccccc32)n1 | 23.1 |

| SMILES | INHIBITION [%] |
| --- | --- |
| O=C(C1CN(CC2CC2)CC12CCOCC2)N1CCOCC1 (centres undefined) | -7.24 |
| CC(=O)N1CCCN(C(=O)NCc2ccccn2)CC1 | 53.3 |
| COc1cc(CN2CCCC[C@]3(C)NC(=O)CC[C@H]23)ccc1F | 23.9 |
| CC(=O)c1ccc(N2CCCC(CO)(Cc3ccccc3F)C2)nc1 (centres undefined) | 50.3 |
| O=C([C@H]1CN(CCc2ccccc2)C[C@H]2OCC[C@@H]12)N1CCCO1 | 8.57 |
| CNc1nc2c(c(C(=O)N3CCCC3)n1)CN(C(=O)C1CCCC1)CC2 | 43.4 |
| COc1cccc(C2CCCN2CCCNS(C)(=O)=O)c1 (centres undefined) | 15.3 |
| O=C1CCC2(CCC(NCc3cccnc3)CC2)N1Cc1ccccc1 (centres undefined) | 48.2 |
| CCN(Cc1noc(C2CC2)n1)C(=O)c1onc2ccccc12 | 48.1 |
| Cc1cccc(S(=O)(=O)NCC(C)(C)CC(C)O)c1C#N (centres undefined) | 18.8 |
| Cc1nc(C)n(CC2CCCN2Cc2nc3ccccc3s2)n1 (centres undefined) | 33.8 |
| Cc1cc(C(=O)N2CCN(S(C)(=O)=O)[C@@H](C)C2)c(F)cc1F | -14.2 |
| CCOCC1CN(Cc2ccsc2)Cc2cnn(C)c21 (centres undefined) | 36.2 |
| CNS(=O)(=O)c1ccc(CCC(=O)NCc2cccc(OC)c2)cc1 | -74.6 |
| COc1ccccc1-n1nc(-c2ccco2)n(CC(=O)NC2CC2)c1=O | 27.6 |
| O=C(O)[C@@H]1CN(C(=O)c2ccc(F)c(F)c2)C[C@H]1c1cccc(F)c1 | 65.7 |
| O=C(NCC(O)c1ccc(F)cc1F)c1ccccc1F (centres undefined) | -57.9 |
| COc1ccccc1OCC(=O)NCC(C)(O)c1ccccc1 (centres undefined) | 9.79 |
| Cn1nccc1-c1cc(C2CCN(S(C)(=O)=O)CC2)ccn1 | 42.4 |
| COc1ccc(COCC(O)CSc2ccc(NC(C)=O)cc2)cc1 (centres undefined) | 5.75 |
| O=C(O)Cc1cccc(-n2ccnc2-c2ccc(Cl)s2)c1 | 53.3 |
| c1cnc(N2CCOCC3(CCCN(CC4CC4)C3)C2)cn1 (centres undefined) | 26.8 |

| SMILES | INHIBITION [%] |
| --- | --- |
| CCCC(=O)NC(C(=O)OC)c1cc(F)ccc1F (centres undefined) | -14 |
| Cc1ccc(C(=O)N2CCCC(c3nncn3C)C2)c(C)c1 (centres undefined) | 45.1 |
| O=C(c1cccnc1)N1CCC2(CC1)CCN(c1ccsc1)C2=O | 16.6 |
| Cc1nc(C2CCCN(c3ncc(Br)cn3)C2)no1 (centres undefined) | 19.8 |
| CC(C(=O)Nc1ccnn1C(C)C)N1CCc2nn(C)c(=O)cc2C1 (centres undefined) | 1.98 |
| CNC(=O)c1cnc(C)nc1CCNC(=O)CCc1ccccc1 | -0.232 |
| CC(C)C(NCc1ccc(Cn2cncn2)cc1)c1ccccc1 (centres undefined) | -1.33 |
| O=C(Cc1ccc(O)cc1)N1CCCC(O)(CN2CCOCC2)CC1 (centres undefined) | 30.4 |
| CC(C)(N)C(=O)N1CCC(c2nccnc2Oc2ccccc2F)CC1 | 63.4 |
| COc1cc(C)sc1C(=O)N1CCC(Nc2cccnc2)CC1 | 18.5 |
| O=S(=O)(C1CC1)N1CCC2(CC1)CN(Cc1nccs1)CCO2 | 23.3 |
| Cn1cccc1C(=O)N[C@@H]1CN(Cc2ccsc2)[C@@H]2COC[C@@H]21 | -37.4 |
| O=C(Cc1ccsc1)N1CCCC(c2cc(C(F)F)n3ncnc3n2)C1 (centres undefined) | 28 |
| Cc1cnc(N2C[C@H]3CCCC(N(C)Cc4ccccn4)[C@H]3C2)nc1 (some centres undefined) | 55.7 |
| O=C(NC1CCCCC1)N1CCn2c(nnc2C2CCCN2)C1 (centres undefined) | 44.1 |
| CCOCCCn1c(NC(=O)c2scnc2C)nc2ccccc21 | 69.8 |
| CCOCC1CN(CC2CC2)Cc2nn(CC3CC3)cc21 (centres undefined) | 29 |
| O=C(C1CCCc2[nH]ncc21)N1CCCCCC1 (centres undefined) | 46.6 |
| O=C(NCc1nn(-c2ccccc2)c2c1CCC2)C1CC1 | 59.55 |
| CCN(CC)c1nc(O)cc(C(C)n2ncc3ccccc3c2=O)n1 (centres undefined) | 0.45 |
| O=C(c1ccco1)N1CCOCC2(C1)CN(c1cccnc1)C(=O)CO2 (centres undefined) | 3.58 |
| O=C(CN1CC(c2ccccc2)CC1=O)NCc1cc2n(n1)CCNC2 (centres undefined) | 17.3 |

| SMILES | INHIBITION [%] |
| --- | --- |
| CCC1=N[C@@]2(CC[C@@H]3CN(Cc4cccc(Cl)c4)C[C@@H]32)C(=O)N1C | 30.3 |
| CCc1nc(CCNC(=O)Nc2ccc(C(=O)NC)cc2)cs1 | 57.7 |
| Cc1nn(C)c(C)c1CC(=O)NCC1(C(N)=O)CCOCC1 | 47.7 |
| Cn1nc(C2CCCN(C(=O)Cc3ccsc3)C2)c2nccnc21 (centres undefined) | 48.3 |
| CCOc1ccc(CNC(=O)N(C)CC(C)(C)O)cc1C | 62.8 |
| Cn1cnc2c1CCN(Cc1nc(Cc3ccccc3)no1)C2 | 52.7 |
| Fc1ccc(-c2nc(CN3CCOC(Cn4cccn4)C3)co2)cc1 (centres undefined) | 58 |
| Cc1cc(C)n(C2CN(c3nc(-c4ccncc4)nc4c3CCC4)C2)n1 | 81.4 |
| COc1cc(C(=O)NS(=O)(=O)c2cccc(C#N)c2)cc(OC)c1Br | 34.7 |
| O=S(=O)(c1ccc(F)cc1)N1CCCC1c1cc[nH]n1 (centres undefined) | 33.7 |
| CN(C)c1ncc(-c2cc(C(=O)NCCO)n(CC3CC3)c2)cn1 | 26.3 |
| O=C(CN1CCC(c2cc(=O)n3c(n2)CCCCC3)C1)N1CCCCC1 (centres undefined) | 1.5 |
| CS(=O)(=O)CCn1ccc(NC(=O)Cc2cccc(Cl)c2)n1 | 16.5 |
| O=C([C@H]1C[C@H]2OCC[C@H]2N(Cc2cccnc2)C1)N1CCCO1 | 38.1 |
| CC(=O)N(CCc1nc(-c2cc(C(N)=O)co2)cs1)C(C)C | -49.3 |
| Cc1nc(C2CCCN(C(=O)CCn3ccccc3=O)C2)no1 (centres undefined) | 29.7 |
| Cc1cc(C(=O)NC(C)Cc2cccc(Cl)c2)n(C)n1 (centres undefined) | 18.6 |
| O=C(NCc1cccnc1)NCC(O)c1ccccc1C(F)(F)F (centres undefined) | 16.8 |
| CCOCCNC(=O)C1CCC(=O)N(CCc2ccc(Cl)cc2)C1 (centres undefined) | 42.5 |
| Cc1noc(C)c1C(=O)N1CCCC1c1c(C)nn(C)c1C (centres undefined) | -50.5 |
| O=C1NC(c2cnc(C3CCC3)s2)Nc2ncccc21 (centres undefined) | -44.2 |
